According to PubChem BioAssay AID880 (National Center for Advancing Translational Sciences (NCATS), 2007):
Out of some 230,000 compounds screened, about 1,000 (0.43%) were called active. Calls come from the whole dose curve; as a rule, active = well fitted inhibition curve with a large enough effect (not every such curve was filed as active); inactive = no such curve, though single readings can be large or run the other way. The full list was thinned out, with actives kept by preference.

biological target: Guanine nucleotide-binding protein G(i) subunit alpha-1 (Homo sapiens) (UniProt P63096); assay: qHTS Assay for Inhibitors of RGS12 GoLoco Motif Activity (Red Fluorophore); conditions: Gai1:RGS12 GoLoco peptide FP, rhodamine, 10 min; series mostly up to 61.6 µM; note: nearly all actives have a fitted effect of over 30% in size
Sequence (P63096 whole entry, looked up): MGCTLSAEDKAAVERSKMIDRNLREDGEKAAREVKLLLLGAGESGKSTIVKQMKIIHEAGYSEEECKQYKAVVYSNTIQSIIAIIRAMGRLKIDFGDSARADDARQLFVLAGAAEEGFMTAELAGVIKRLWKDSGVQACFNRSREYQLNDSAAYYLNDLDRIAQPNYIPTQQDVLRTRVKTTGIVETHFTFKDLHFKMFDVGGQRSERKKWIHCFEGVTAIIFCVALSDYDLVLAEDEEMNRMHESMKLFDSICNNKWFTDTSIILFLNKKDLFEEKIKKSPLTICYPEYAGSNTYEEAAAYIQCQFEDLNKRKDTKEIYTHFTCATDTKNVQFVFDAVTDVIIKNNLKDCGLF
Description: Assay Submitter: Siderovski, David P, University of North Carolina at Chapel Hill
Screening Center PI: Austin, C.P.
Screening Center: NIH Chemical Genomics Center [NCGC]
G-protein-coupled receptors (GPCRs) are major targets for drug discovery. The regulator of G-protein signaling (RGS)-protein family has important roles in GPCR signal transduction. RGS proteins contain a conserved RGS-box, which is often accompanied by other signaling regulatory elements. RGS proteins accelerate the deactivation of G proteins to reduce GPCR signaling; however, some also have an effector function and transmit signals. Combining GPCR agonists with RGS inhibitors should potentiate responses, and could markedly increase the agonist's regional specificity. The diversity of RGS proteins with highly localized and dynamically regulated distributions in brain makes them attractive targets for pharmacotherapy of central nervous system disorders. […] A complex of Gai1 and fluorescently labeled G-alpha-binding peptide (the "GoLoco motif") derived from RGS12 is incubated with library members. Inhibitors of the binding are detected by a decrease in the fluorescence polarization (FP) of the fluorophore. Protein was supplied by Prof. David Siderovski, University of North Carolina at Chapel Hill.
Assay Buffer: 10 mM Tris-HCl, 150 mM NaCl, 0.1 mM GDP (prepared fresh), and 0.05% NP40 at pH 7.5.
15 nM Rhodamine labeled peptide/25 nM protein in columns 1, 2, 5 - 48. Titration of unlabeled peptide control ([H][…][NH2], custom synthesized and HPLC-purified by Tufts University Core Facility) from 20 mM, then 1:2 dilution, 16-point in duplicate, pin-transferred to column 2, rows 1 to 32. Column 1 is neutral.
Rhodamine-labeled peptide (Rhodamine-[…]-NH2) was custom-synthesized and HPLC-purified by Invitrogen (Carlsbad, CA).
Four uL of reagents were dispensed to 1536-well Greiner black solid-bottom plates. Compounds and controls (23 nL) were transferred via Kalypsys PinTool. The plates were incubated for 10 min at room temperature, and then read on ViewLux (Perkin-Elmer) High-throughput CCD imager using BODIPY for the rhodamine-labeled decapeptide probe. During dispense, reagent bottles were kept submerged into 4 deg C water bath and all liquid lines were covered with aluminum foil to minimize probe and protein degradation. All screening operations were performed on a Kalypsys robotic system (Kalypsys, Inc., San Diego, CA) containing one RX-130 and two RX-90 anthropomorphic robotic arms.
% is set by controls: 0 for no effect and ±100 for the full control effect; potency is the fitted concentration of half-maximal effect.

Compound | Potency | activity, negative = inhibition
COc1ccccc1N=Nc1c(O)[nH]c(=S)[nH]c1=O |  | inactive
CCN(CC)CCn1ncc2c(N)ncnc21 |  | 8.05% [at 14.2 µM] (inactive)
C[C@H](Br)C(=O)N[C@H](CO)C(=O)O |  | 5.42% [at 14.2 µM] (inactive)
Cc1cc(-c2ccc(N)c(C)c2)ccc1N | 25.1 µM (active) | 
CN(C)[C@@H]1C(=O)C(C(N)=O)=C(O)[C@@]2(O)C(=O)C3=C(O)c4c(O)cccc4[C@@](C)(O)C3CC12 (stereo not given in full) |  | inactive
CNC(C)[C@@H](O)c1ccccc1 (stereo not given in full) | 7.94 µM (active) | 
CC(=O)c1c(O)c(C)c(O)c(Cc2c(O)c3c(c(C(=O)/C=C\c4ccccc4)c2O)OC(C)(C)C=C3)c1O |  | inactive
CO[C@@H]1C[C@@H](C[C@H]2CC[C@H](C)[C@@H]([C@@H](C)C(=O)O)O2)O[C@]2(O[C@](C)([C@H]3CC[C@@](C)(C4OC([C@H]5O[C@@](O)(CO)[C@H](C)C[C@@H]5C)C[C@@H]4C)O3)C[C@H]2C)[C@@H]1C (stereo not given in full) |  | inactive
C[N+]12CN3CN(CN(C3)C1)C2 | 8.91 µM (active) | 
ClC(Cl)=C(Cl)C(Cl)=C(Cl)Cl |  | inactive
C[C@@]12CC[C@H](O)C[C@@H]1CC[C@@H]1[C@@H]2CC[C@@]2(C)[C@@H](C3=CC(=O)OC3)[C@H](O)C[C@]12O |  | 3.75% [at 14.2 µM] (inactive)
OC(CNC1CCCCC1)c1ccccc1 (stereo not given) |  | inactive
Cc1ccc(S(=O)(=O)O[C@H]2CN3CCC2CC3)cc1 |  | -0.505% [at 14.2 µM] (inactive)
CC(C)CCC1(CCN)C(=O)NC(=O)NC1=O |  | 2.09% [at 14.2 µM] (inactive)
CCCCN1C2CCC1CC(OC(c1ccc(F)cc1)c1ccc(F)cc1)C2 (stereo not given) |  | inactive
CS(=N)(=O)CC[C@H](N)P(=O)(O)O (stereo not given in full) |  | 3.42% [at 14.2 µM] (inactive)
NCC[Se][Se]CCN | 0.631 µM (active) | 
CN1[C@@H]2CC[C@H]1CC(OC(=O)c1cc(Cl)cc(Cl)c1)C2 (stereo not given in full) |  | inactive
COc1ccccc1N=C1SCCCN1C | 3.16 µM (active) | 
CC(=O)O[C@H]1CC[C@@]2(C)[C@@H](CC[C@H]3[C@H]2CC(=O)[C@]2(C)[C@@H]3C[C@@H](N3CC3)[C@H]2C(C)=O)C1 |  | 4.86% [at 14.2 µM] (inactive)
CC(C)(c1ccccc1)c1ccc(O)cc1 |  | inactive
CC(C)(Cc1c[nH]c2ccc(Cl)cc12)NCCOc1ccccc1OCC1CC1 |  | inactive
CC(=O)OC1C2CCC3C1(CC(O)[C@@]1(O)[C@@H](CC(O)C1(C)C)[C@]3(C)O)C[C@@]2(C)O (stereo not given in full) | 25.1 µM (active) | 
O=C(O)C1C2CCC(O2)C1C(=O)O (stereo not given) |  | inactive
CC(C)CC(C)Nc1ccc(Nc2ccccc2)cc1 (stereo not given) |  | inactive
CC[C@@](O)(C(=O)O)c1cc2n(c(=O)c1CO)Cc1cc3ccccc3nc1-2 |  | -0.459% [at 14.2 µM] (inactive)
CC(C)(O)/C=C\C(=O)[C@](C)(O)[C@H]1[C@H](O)C[C@]2(C)[C@@H]3CC=C4[C@@H](C=C(O)C(=O)C4(C)C)[C@]3(C)C(=O)C[C@@]12C |  | 6.59% [at 14.2 µM] (inactive)
O=C(O)C(=O)Cc1ccc2c(c1)OCO2 |  | -7.42% [at 14.2 µM] (inactive)
Fc1ccc(C(OCCN2CCN(C/C=C\c3ccccc3)CC2)c2ccc(F)cc2)cc1 |  | inactive
CN(C)C1C(=O)C(C(N)=O)=C(O)[C@@]2(O)C(=O)C3=C(O)c4c(O)cccc4[C@@](C)(O)C3C[C@@H]12 (stereo not given in full) |  | inactive
